# Source: PubChem BioAssay (NCATS)
# Records with an inconclusive call do not appear. A call without a number means that no potency is given here. The source made the active and inactive calls. Unless noted, calls come from the whole dose curve; as a rule, active = well fitted curve in the direction sought with a large enough effect; inconclusive = small, poorly fitted or top-dose-only effect, or another doubt; inactive = no such curve, though single readings can be large; an effect the other way counts as inactive or inconclusive.
# What was measured:
# [1] = molecular target: Catechol O-methyltransferase (Homo sapiens) (UniProt P21964); assay: Confirmatory Screen for Target Class Profiling of Small Molecule Inhibitors of Methyltransferases (AID 1745852; calls by dose curve; note: potency is the fitted concentration of half-maximal effect); conditions: MTase-Glo luminescence, SAH detection, recombinant enzyme; measured here: COMT max response; stronger effect = lower value
# [2] = molecular target: Guanidinoacetate N-methyltransferase (Homo sapiens) (UniProt Q14353); assay: as above; conditions: MTase-Glo luminescence, SAH detection, recombinant enzyme; activity change, negative = inhibition: at 57.3 µM (top of the series)
# [3] = molecular target: Nicotinamide N-methyltransferase (Homo sapiens) (UniProt P40261); assay: as above; conditions: MTase-Glo luminescence, SAH detection, recombinant enzyme; measured here: NNMT max response; stronger effect = lower value
# [4] = molecular target: Phenylethanolamine N-methyltransferase (Homo sapiens) (UniProt P11086); assay: as above; conditions: MTase-Glo luminescence, SAH detection, recombinant enzyme; measured here: PNMT max response; stronger effect = lower value
# [5] = molecular target: Cytochrome P450 3A4 (Homo sapiens) (UniProt P08684); assay: qHTS Assay for Activators of Cytochrome P450 3A4 (AID 885); conditions: recombinant CYP3A4, Luciferin-PPXE luminescence, 60 min; series mostly up to 57.1 µM; note: nearly all actives have a fitted effect of over 65% in size
# Method in brief: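 Using 20nM recombinant human CYP3A4 in potassium phosphate (200mM), substrate Luciferin-PPXE at 25uM, luminescent luciferin detection followed a 60-min RT NADPH reaction; data scaled to 57 uM ketoconazole.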
# [6] = molecular target: ATP-dependent 6-phosphofructokinase (Trypanosoma brucei brucei) (UniProt O15648); assay: qHTS Assay to Find Inhibitors of T. brucei phosphofructokinase: hit validation (AID 492961);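 note: luminescence reports ADP formed as PFK phosphorylates fructose-6-phosphate with ATP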; conditions: T. brucei PFK, ADP-Glo luminescence; series mostly up to 51.4 µM
# Method in brief: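 PFK 1.25 nM, F6P 0.5 mM, ATP 0.1 mM, MgCl2 5 mM, 0.1 M TEA pH 8.0, Tween20 0.01%, BSA 0.1%; 45 min RT. ADP-Glo two-step detection, luminescence. qHTS titration; curve fitting with curve-class categorization.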
# [7] = molecular target: Luciferin 4-monooxygenase (Photinus pyralis) (UniProt P08659); assay: Biochemical firefly luciferase enzyme assay for NPC (AID 624030); note: nearly all actives have a fitted effect of over 70% in size; note: potency is the fitted concentration of half-maximal effect;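 for activity change, negative = inhibition: purified P. pyralis luciferase at 10 nM with luciferin and ATP substrate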; conditions: purified P. pyralis luciferase, luminescence, 5 min; series mostly up to 58.6 µM
# Method in brief: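 Counter-screen for direct inhibition of the luciferase enzyme by approved-drug library compounds, run at 10 nM enzyme in 50 mM Tris acetate (final). Luminescence was read within 5 min of enzyme-buffer addition and normalized to PTC124 versus DMSO (0%).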
# [8] = test system: 3D7; assay: qHTS profiling for inhibitors of Plasmodium falciparum proliferation (AID 504749); note: nearly all actives have a fitted effect of over 60% in size; note: potency is the fitted concentration of half-maximal effect; conditions: P. falciparum in erythrocytes, SYBR Green DNA, 72 h; series mostly up to 28.7 µM
# Method in brief: (§1)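 Fluorescence of SYBR Green-bound parasite DNA, read at 485/535 nm, served as the growth measure. Infected erythrocytes were cultured with compound 72 h; artemisinin (0.29 uM) and DMSO wells defined the normalization range.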
# [9] = test system: ATS189; assay: as above; conditions: P. falciparum in erythrocytes, SYBR Green DNA, 72 h; series mostly up to 28.7 µM
# Method in brief: as §1
# [10] = test system: CP185; assay: as above; conditions: P. falciparum in erythrocytes, SYBR Green DNA, 72 h; series mostly up to 28.7 µM
# Method in brief: as §1
# [11] = test system: CP192; assay: as above; conditions: P. falciparum in erythrocytes, SYBR Green DNA, 72 h; series mostly up to 28.7 µM
# Method in brief: as §1
# [12] = test system: CP194; assay: as above; conditions: P. falciparum in erythrocytes, SYBR Green DNA, 72 h; series mostly up to 28.7 µM
# Method in brief: as §1
# [13] = test system: CP201; assay: as above; conditions: P. falciparum in erythrocytes, SYBR Green DNA, 72 h; series mostly up to 28.7 µM
# Method in brief: as §1
# [14] = test system: CP247; assay: as above; conditions: P. falciparum in erythrocytes, SYBR Green DNA, 72 h; series mostly up to 28.7 µM
# Method in brief: as §1
# [15] = test system: CP291; assay: as above; conditions: P. falciparum in erythrocytes, SYBR Green DNA, 72 h; series mostly up to 28.7 µM
# Method in brief: as §1
# [16] = test system: DIV30; assay: as above; conditions: P. falciparum in erythrocytes, SYBR Green DNA, 72 h; series mostly up to 28.7 µM
# Method in brief: as §1
# [17] = test system: HB3; assay: as above; conditions: P. falciparum in erythrocytes, SYBR Green DNA, 72 h; series mostly up to 28.7 µM
# Method in brief: as §1
# [18] = test system: P94_40; assay: as above; conditions: P. falciparum in erythrocytes, SYBR Green DNA, 72 h; series mostly up to 28.7 µM
# Method in brief: as §1
# [19] = test system: TAB113; assay: as above; conditions: P. falciparum in erythrocytes, SYBR Green DNA, 72 h; series mostly up to 28.7 µM
# Method in brief: as §1
# [20] = molecular target: Cytochrome P450 2C9 (Homo sapiens) (UniProt P11712); assay: Cytochrome P450 family 2 subfamily C member 9 (CYP2C9) small molecule antagonists: luciferase biochemical (cell-free) qHTS assay (AID 1645842; active = well fitted curve in the direction sought with a large enough effect in the repeat runs; an effect the other way counts as inactive or inconclusive; note: nearly all actives have a fitted effect of over 55% in size; note: potency is the fitted concentration of half-maximal effect); conditions: P450-Glo CYP2C9 enzyme assay, luciferin luminescence; series mostly up to 57.4 µM
# Method in brief: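 P450-Glo CYP2C9 system: proluciferin substrate with enzyme in mix containing 0.4% BSA, 10 min at room temperature, then NADPH regeneration solution added and incubated 1 h at 37C. Detection reagent stopped reaction; luminescence read after 20 min as RLU.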
# Catechol O-methyltransferase (Homo sapiens), sequence (P21964 whole entry, looked up): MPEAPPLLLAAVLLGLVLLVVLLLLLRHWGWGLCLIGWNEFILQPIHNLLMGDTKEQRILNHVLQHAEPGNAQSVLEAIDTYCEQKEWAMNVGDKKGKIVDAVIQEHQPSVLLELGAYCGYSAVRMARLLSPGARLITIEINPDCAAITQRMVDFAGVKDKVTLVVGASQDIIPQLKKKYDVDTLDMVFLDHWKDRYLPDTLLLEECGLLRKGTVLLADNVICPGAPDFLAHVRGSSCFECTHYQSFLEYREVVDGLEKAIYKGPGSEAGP
# Phenylethanolamine N-methyltransferase (Homo sapiens), sequence (P11086 whole entry, looked up): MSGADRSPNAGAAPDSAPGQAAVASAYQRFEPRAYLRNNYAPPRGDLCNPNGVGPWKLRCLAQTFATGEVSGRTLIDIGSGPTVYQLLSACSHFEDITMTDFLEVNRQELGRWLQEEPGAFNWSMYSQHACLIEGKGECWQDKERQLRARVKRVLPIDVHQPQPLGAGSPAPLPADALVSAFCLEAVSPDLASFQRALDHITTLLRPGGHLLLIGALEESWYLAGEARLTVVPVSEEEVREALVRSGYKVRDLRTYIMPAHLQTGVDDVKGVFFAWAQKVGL
# ATP-dependent 6-phosphofructokinase (Trypanosoma brucei brucei), sequence (O15648 whole entry, looked up): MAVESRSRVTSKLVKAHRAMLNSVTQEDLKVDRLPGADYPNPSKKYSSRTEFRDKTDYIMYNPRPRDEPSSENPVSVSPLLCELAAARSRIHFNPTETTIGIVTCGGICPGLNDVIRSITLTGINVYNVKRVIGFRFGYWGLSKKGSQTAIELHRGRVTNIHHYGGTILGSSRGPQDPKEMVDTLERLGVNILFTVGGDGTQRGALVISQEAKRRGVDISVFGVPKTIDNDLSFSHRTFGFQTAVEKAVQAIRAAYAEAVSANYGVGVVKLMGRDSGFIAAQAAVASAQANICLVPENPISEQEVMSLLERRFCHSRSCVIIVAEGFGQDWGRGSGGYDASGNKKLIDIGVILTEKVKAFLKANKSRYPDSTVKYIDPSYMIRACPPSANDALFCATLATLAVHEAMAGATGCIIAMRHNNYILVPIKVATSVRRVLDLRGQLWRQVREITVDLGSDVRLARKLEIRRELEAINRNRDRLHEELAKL
# Nicotinamide N-methyltransferase (Homo sapiens), sequence (P40261 whole entry, looked up): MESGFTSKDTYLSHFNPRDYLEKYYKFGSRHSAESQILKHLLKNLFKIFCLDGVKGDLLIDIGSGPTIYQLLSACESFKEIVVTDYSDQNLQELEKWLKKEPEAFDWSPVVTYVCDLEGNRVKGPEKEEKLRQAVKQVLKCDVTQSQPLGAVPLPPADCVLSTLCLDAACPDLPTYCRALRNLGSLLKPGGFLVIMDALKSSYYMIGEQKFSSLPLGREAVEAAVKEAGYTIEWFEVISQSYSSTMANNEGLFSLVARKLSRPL
# Luciferin 4-monooxygenase (Photinus pyralis), sequence (P08659 whole entry, looked up): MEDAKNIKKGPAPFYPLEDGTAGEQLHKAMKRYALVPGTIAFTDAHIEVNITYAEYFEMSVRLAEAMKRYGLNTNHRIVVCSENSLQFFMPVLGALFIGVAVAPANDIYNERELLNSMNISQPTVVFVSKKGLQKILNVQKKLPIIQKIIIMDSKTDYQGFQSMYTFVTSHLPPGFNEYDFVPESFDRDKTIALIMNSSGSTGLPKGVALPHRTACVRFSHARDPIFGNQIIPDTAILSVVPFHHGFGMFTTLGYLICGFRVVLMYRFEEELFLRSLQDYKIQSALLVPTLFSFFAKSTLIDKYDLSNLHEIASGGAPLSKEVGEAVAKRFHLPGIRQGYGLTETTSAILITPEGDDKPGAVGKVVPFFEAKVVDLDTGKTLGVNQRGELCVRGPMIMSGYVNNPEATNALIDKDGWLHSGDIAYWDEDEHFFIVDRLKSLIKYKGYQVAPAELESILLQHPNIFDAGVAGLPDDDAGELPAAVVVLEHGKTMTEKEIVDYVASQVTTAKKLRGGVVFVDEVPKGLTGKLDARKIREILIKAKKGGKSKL
# Cytochrome P450 2C9 (Homo sapiens), sequence (P11712 whole entry, looked up): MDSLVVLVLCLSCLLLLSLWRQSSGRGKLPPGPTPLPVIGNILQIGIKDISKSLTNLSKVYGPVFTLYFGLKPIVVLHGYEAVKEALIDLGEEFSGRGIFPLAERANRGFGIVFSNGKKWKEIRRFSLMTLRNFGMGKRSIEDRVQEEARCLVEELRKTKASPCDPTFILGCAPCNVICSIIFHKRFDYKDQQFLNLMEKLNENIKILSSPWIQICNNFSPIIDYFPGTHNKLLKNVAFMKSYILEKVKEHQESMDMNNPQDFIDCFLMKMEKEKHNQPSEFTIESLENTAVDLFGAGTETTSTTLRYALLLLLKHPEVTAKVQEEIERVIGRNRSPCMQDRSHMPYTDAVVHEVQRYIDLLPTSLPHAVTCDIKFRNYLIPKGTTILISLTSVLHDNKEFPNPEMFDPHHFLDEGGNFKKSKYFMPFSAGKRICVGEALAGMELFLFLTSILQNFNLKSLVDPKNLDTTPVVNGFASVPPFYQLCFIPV
# Cytochrome P450 3A4 (Homo sapiens), sequence (P08684 whole entry, looked up): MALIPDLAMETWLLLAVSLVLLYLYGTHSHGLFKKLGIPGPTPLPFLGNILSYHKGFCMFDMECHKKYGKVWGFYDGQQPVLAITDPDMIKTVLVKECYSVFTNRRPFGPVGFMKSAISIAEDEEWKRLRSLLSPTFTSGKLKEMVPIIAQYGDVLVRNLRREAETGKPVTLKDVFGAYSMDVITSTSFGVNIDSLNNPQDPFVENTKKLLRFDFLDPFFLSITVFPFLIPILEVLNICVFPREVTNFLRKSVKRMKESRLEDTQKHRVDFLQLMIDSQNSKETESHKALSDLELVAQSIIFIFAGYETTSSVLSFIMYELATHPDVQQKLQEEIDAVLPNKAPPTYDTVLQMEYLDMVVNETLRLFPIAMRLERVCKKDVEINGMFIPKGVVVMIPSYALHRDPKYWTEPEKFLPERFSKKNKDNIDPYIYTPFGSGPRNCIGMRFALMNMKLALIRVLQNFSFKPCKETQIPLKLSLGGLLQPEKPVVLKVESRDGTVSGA
smiles,measurement,setting,value
O=C(/C=C/c1ccc(CN(CCO)CCc2c[nH]c3ccccc23)cc1)NO,activity,[1],18.9%
same,Potency,[2],34.3 µM (active)
same,activity,[3],-12.8%
same,activity,[4],-2.68%
C=C[C@@](C)(O)CC[C@@H]1[C@@]2(C)CCCC(C)(C)[C@@H]2CC[C@@]1(C)O,Potency,[5],inactive
O=C(/C=C/C#Cc1cccc(NS(=O)(=O)c2ccccc2)c1)NO,activity,[1],41.7%
same,"activity change, negative = inhibition",[2],-11.3%
same,activity,[3],-13.8%
same,activity,[4],1.13%
COc1cc2c(NC3CCN(C4CCCCC4)CC3)nc(N3CCCN(C(C)C)CC3)nc2cc1OCCCN1CCCCC1,activity,[1],-2.63%
same,"activity change, negative = inhibition",[2],5.88%
same,activity,[3],-10.6%
same,activity,[4],-1.48%
C[C@@]12C(=O)OC(=O)[C@]1(C)[C@H]1CC[C@@H]2O1,outcome,[6],inactive
same,Potency,[7],inactive
same,Potency,[8],3.16 µM (active)
same,Potency,[9],2.82 µM (active)
same,Potency,[10],2.51 µM (active)
same,Potency,[11],4.55 µM (active)
same,Potency,[12],2.87 µM (active)
same,Potency,[13],3.61 µM (active)
same,Potency,[14],1.78 µM (active)
same,Potency,[15],3.22 µM (active)
same,Potency,[16],5.73 µM (active)
same,Potency,[17],3.55 µM (active)
same,Potency,[18],2.51 µM (active)
same,Potency,[19],3.98 µM (active)
CN(CCOc1ccc(C[C@H](Nc2ccccc2C(=O)c2ccccc2)C(=O)O)cc1)c1ccccn1,Potency,[5],inactive
CC(/C=C1\SC(=S)N(CC(=O)O)C1=O)=C\c1ccccc1,outcome,[6],inactive
same,Potency,[7],6.42 µM (active)
same,Potency,[8],inactive
same,Potency,[9],inactive
same,Potency,[10],inactive
same,Potency,[11],inactive
same,Potency,[12],inactive
same,Potency,[13],inactive
same,Potency,[14],inactive
same,Potency,[15],inactive
same,Potency,[16],inactive
same,Potency,[17],inactive
same,Potency,[18],inactive
same,Potency,[19],inactive
Cc1c(CN2CCN(C(=O)[C@H](C)O)CC2)sc2c(N3CCOCC3)nc(-c3cnc(N)nc3)nc12,Potency,[20],inactive
O=C(/C=C/c1cccnc1)NCCCCC1CCN(C(=O)c2ccccc2)CC1,Potency,[20],13.5 µM (active)
C=C1CCC2[C@](C)(CO)C(O)CC[C@]2(C)C1C/C=C1/C(=O)OCC1O (stereo partly drawn),Potency,[5],inactive
same,outcome,[6],inactive
same,Potency,[7],inactive
same,Potency,[8],inactive
same,Potency,[9],inactive
same,Potency,[10],inactive
same,Potency,[11],inactive
same,Potency,[12],inactive
same,Potency,[13],inactive
same,Potency,[14],11.2 µM (active)
same,Potency,[15],inactive
same,Potency,[16],inactive
same,Potency,[17],inactive
same,Potency,[18],inactive
same,Potency,[19],inactive
Cc1cccc(/C=N/Nc2cc(N3CCOCC3)nc(OCCc3ccccn3)n2)c1,Potency,[20],7.56 µM (active)
NS(=O)(=O)c1ccc(Cc2c(-c3cccc(-c4ccccc4)c3)nn(-c3nc(C(=O)O)cs3)c2CC2CC2)cc1,Potency,[20],21.3 µM (active)
Cn1cc(/C=C2\C(=O)Nc3cccnc32)c2ccccc21,Potency,[20],inactive
COC[C@@H](c1ccc(C(F)(F)F)cc1)N1CCN(C2(C)CCN(C(=O)c3c(C)ncnc3C)CC2)C[C@@H]1C,Potency,[7],inactive
